Source: PubChem BioAssay AID2158 (National Center for Advancing Translational Sciences (NCATS), 2009)
Values joined by “and” are separate entries in the source; they are usually repeats but may differ in a detail not shown here. Equal entries are not always repeated. Records with an inconclusive call do not appear. Active and inactive are the calls of the source. Calls follow the shape of the dose curve; as a rule, active = well fitted inhibition curve with a large enough effect; inconclusive = small, poorly fitted or top-dose-only effect; inactive = no such curve, though single readings can be large or run the other way.

Target: Cruzipain (Trypanosoma cruzi) (UniProt P25779)
Assay: Confirmation qHTS Assay for Inhibitors of Cruzain; also: nearly all actives have a fitted effect of over 40% in size;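 as to Activity change, negative = inhibition: plate controls were uninhibited enzyme control for no effect and buffer wells lacking enzyme for full effect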
Details: purified cruzain, Z-FR-AMC fluorescence, 0.01% Triton
Outline: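 Purified cruzain, 1.5 nM, pre-incubated 15 min at room temperature with compound in 100 mM sodium acetate pH 5.5, 5 mM DTT, 0.01% Triton X-100. Then 2 uM Z-FR-AMC added; AMC fluorescence (ex 360/em 450 nm) increase over 60 s gave reaction progress.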
Potency is read from the fitted curve at half-maximal effect.

Cruzipain (Trypanosoma cruzi), sequence (P25779 123-467 limits assumed): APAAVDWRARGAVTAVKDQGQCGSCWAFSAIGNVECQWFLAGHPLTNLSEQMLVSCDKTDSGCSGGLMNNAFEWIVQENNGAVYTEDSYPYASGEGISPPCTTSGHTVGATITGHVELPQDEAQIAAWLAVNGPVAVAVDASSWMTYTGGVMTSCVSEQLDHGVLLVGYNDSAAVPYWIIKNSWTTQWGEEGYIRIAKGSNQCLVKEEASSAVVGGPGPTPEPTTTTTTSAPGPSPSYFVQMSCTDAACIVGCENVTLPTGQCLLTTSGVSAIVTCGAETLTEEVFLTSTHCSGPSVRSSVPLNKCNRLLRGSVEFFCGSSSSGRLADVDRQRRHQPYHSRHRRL

Potency, active:
N#Cc1nc(Nc2cc(F)cc(F)c2)c2ncn(CC(F)F)c2n1 0.01 µM
CCN(CC)c1nc(C#N)nc(N(CC)CC)n1 17.8 µM and 14.1 µM
Clc1ccc2[nH]c3c(NCCCN4CCOCC4)ncnc3c2c1 12.6 µM
COC(=O)Sc1nc(N2CCOCC2)c2c(c1C#N)CC(C)(C)OC2 14.1 µM
COc1ccc(C(=O)COC(=O)CNC(=O)C2CCCCC2)c(OC)c1 14.1 µM
O=C(CNC(=O)C1CCCCC1)OCC(=O)c1ccc(-c2ccccc2)cc1 1.58 µM
Cc1ccccc1OCCn1c(CCNC(=O)C2CCCCC2)nc2ccccc21 631 nM and 1 µM
N#Cc1nc(NCC(F)F)c2ncn(-c3cc(F)cc(F)c3)c2n1 0.0562 µM
N#Cc1nc(N)nc(N(c2ccccc2)c2ccccc2)n1 3.55 µM and 3.16 µM
N#Cc1nc(N2CCCCC2)nc(N(c2ccccc2)c2ccccc2)n1 2.24 µM
O=C(COC(=O)CNC(=O)C1CCCCC1)Nc1cc(C(F)(F)F)ccc1Cl 2.82 µM
O=C(CNC(=O)c1ccccc1)OCC(=O)c1ccccc1 15.8 µM
O=c1cc(-c2cccc(Br)c2)nc(-c2ccccc2F)o1 11.2 µM
CC(C)CCNC(=O)Cn1c(SCc2cccc(F)c2)nc2ccncc21 14.1 µM
Cc1ccc(Nc2nc(C#N)nc(NC3CCCC3)n2)cc1 0.447 µM
CCn1cnc2c(Nc3cc(F)cc(F)c3)nc(C#N)nc21 0.01 µM
COc1ccccc1OCCCn1c(CCNC(=O)C2CCCCC2)nc2ccccc21 0.708 µM
CC(=O)OC1(C(F)(F)F)Oc2ccccc2NC1=O (stereo not drawn) 2.82 µM
Cc1cc(C)cc(OCCn2c(CCNC(=O)C3CCCCC3)nc3ccccc32)c1 631 nM and 2.24 µM
COc1ccc(-c2cnnn2-c2ccc(NC(=O)/C=C/c3ccc(OC)c(OC)c3)cc2)cc1 15.8 µM
CCC(C)NC(=O)c1ccc2nc(-c3ccco3)c(-c3ccco3)nc2c1 (stereo not drawn) 7.08 µM
O=C(CNC(=O)c1ccccc1)OCC(=O)c1ccc2ccccc2c1 15.8 µM

Activity change, negative = inhibition, inactive:
Cc1cccc(C(=O)NC2CCN(C#N)CC2)c1 -3.52% and 7.39%
N#CN1CCC(NC(=O)c2ccc(F)cc2)CC1 0.471%
COc1ccc(/C=N/NC(=O)c2ccc(Br)cc2)cc1Cn1cc(Cl)cn1 -13.6%
O=C(CNC(=O)C(c1ccccc1)c1ccccc1)OCC(=O)c1ccc2ccccc2c1 28.2%
CN(C)c1ccc(-c2nn3c(-c4cc(-c5ccccc5)n[nH]4)nnc3s2)cc1 -5.13%
COCC(C)NC(=O)Cn1c(SCc2ccccc2)nc2ccccc21 (stereo not drawn) -6.96%
COc1ccccc1CCNC(=O)CNC(=O)c1ccc2ccccc2c1 -7.19%
Cc1ccc(C(=O)NCCn2c(N)c(C#N)c3nc4ccccc4nc32)cc1 -28.5%
Cc1ccc2[nH]c(=O)c(CN(Cc3ccccc3)Cc3nnnn3Cc3ccccc3)cc2c1 -15.4%
Cc1ccc(S(=O)(=O)NC(N)=NCCC[C@@H](N)C(=O)Nc2cc(C(F)(F)F)ccc2Cl)cc1 -17.2%
Cc1ccccc1OCC(=O)NCC(=O)OCc1cccc2ccccc12 -2.79%
O=C(Nc1ccccc1)c1ccc(-n2nncc2-c2ccccc2)cc1 -11.6%
CC1CCN(c2oc(-c3cccc4ccccc34)nc2C#N)CC1 -40.4%
O=C(NCC1CC1)c1ccc2nc(-c3ccoc3)c(-c3ccoc3)nc2c1 -15.5%
CCc1ccc2[nH]c(=O)c(CN(Cc3ccccc3)Cc3nnnn3C(C)(C)C)cc2c1 -22.1%
CC(C)(C)OC(=O)Cc1nnc(CNC(=O)c2ccccc2)s1 -0.719%
